The supplement of paper PMC12632987
Whole data set: some 1,800 sequences, median “median log2 fold change of GCK-ALFA target abundance (FLAG IP / Myc IP barcode read proportion)” near 0.14, cut for the lowest 2% near -0.84. This excerpt belongs to a sample that is enriched for the lowest values.

B1: traf2_out_6_156_2377 (protein)
chain: TKEEILKKAKEKIEKEIKKLAEASEEKKIKYISEIAGAVYKALQALREAGASVEEIKKAVEELKKVAEEEAKKAGLPEDTINLLLSSINAVGEVALREAE
B2: traf2_out_17_178_1665 (protein)
chain: TKEEERKKISELTDKLIDLAEAAADRALALAEREGDLSPEELAALREARRRGSATDVRALMRRWIPRLRSAAELGALLEEFEAEYRKLSKEIAEAYEKYE
B3: traf2_out_11_155_731 (protein)
chain: EKKEKARREIVDFAIEQGDELEAFVEALIKEVEKEDPELAKELRAVFEEHRKYSARSAALAAIDVLRKHGYEERAEELEKKIEEANKKASEFIKKIEEEL
B4: traf2_out_20_38_2042 (protein)
chain: EEEEKEEEQIELDVEIANEALDEVEERFAKWRAEGLSLEEIAERVKEEIRKAFKEAGLEEKLPEYLEQIDLVRDSPDAERLLERILARALALVRRKKREK
B5: traf2_out_20_38_2028 (protein)
chain: SEEEEEKKRLEELIKVANEAYDKAEKKIAKLKAEGKTIEEIAEEAKEEVERILSEVGLEEEREELIEDIDRVLDSPDAERLIARILARAVALAYQKELQK
B6: traf2_out_20_38_2026 (protein)
chain: SMEEEEEKKLEELIKVAQEAYDEAEKKIEELKKEGKSIEEIAEIAKEEIERILSEEGLEEEKEELIEEVDLVLDSPDAERLIARILARAVALAHQKRLEK
B7: traf2_out_5_189_2315 (protein)
chain: SAREEEQKALNEKAKEIGKEVTKLINEMKKEGKSWEEIAEKMLEKMKTLPVDDAALYSGIFYSIMLGEAIANNDEKLKEIAEKFREKAKELIKEKEKKEA
B8: traf2_out_17_162_1608 (protein)
chain: MELEEKLKKLKELLEELEKKLKRLEEKLKNIEKLSKEELSDLLVEASEARRKALEALEEIKKLKEKLDKEEYEKLSKRFEEIAEKFQRIANKFYKELEKK
B9: traf2_out_3_89_2292 (protein)
chain: SEERERKIRLARERAERYARGFEKSARRVAKEMLKEGYSLETLRGVLEAARTALVEVFREELRELGLSEEDIRELVEELERRLREIVEKVLEEAEKKRKE
B10: traf2_out_20_3_2164 (protein)
chain: SELEKKLEEELERALKLLKKAAELSDEETKKKLKELIERLKESRSLSPSDRLVVVSEVRREVLLLAQKAKAEGKEELAKLLEEAAEELNRAMQLLYEIIE
B11: traf2_out_13_95_1191 (protein)
chain: EEEKRKKYAERTNAIADELLDHADAKIAELEAATGDPELGAELRRVLDRGGVSALIHRIRELAKEDPAYREAYEAAAAELEAKRREAGRRVAEAEKEIEA
B12: traf2_out_17_162_1521 (protein)
chain: SPLEAELKALEAELEALKKKLEELKKKLENLDKMSKEELTDLLVEASEARRKALELAERLKRLKPLIGEERAGALIAEAEAIAEELQKIANKIYKKLEEK
B13: traf2_out_17_162_1578 (protein)
chain: EELKKELEELKKKLEELKKKLKEFEKKLPELPKMSYEELTDLLVEVSELKREARELAEKLEELGKKLGEEEIKKLVEEAKEIAEKLQKIANKIYKEIEKK
B14: traf2_out_20_3_2068 (protein)
chain: EELEKELEEALEKALALLKKAAALADPETAAELDALIKELKASKELSVSDRLVAVSAVRRRVLRLAEEAEAAGDAELAAVLNKAADALNRAAQLLYQILQ
B15: traf2_out_15_48_1358 (protein)
chain: STEALRETARKVADLIDATLDEVAKELKALLPKAKPEVKPILEEAIRVASTHRSINDTIALLEEAIKKSDPELAKELQELRDRLLATQKEASKLINETEK
B16: traf2_out_17_162_1493 (protein)
chain: SELEEKKKKLEKELKELKKKLKELEKKLENIEKLSKEELTDLLVEASELKRKARQLAEEYKKLLKKTGDKELEKLIKEAEELAERAQKIANKIYKEIEKK
B17: traf2_out_20_3_2136 (protein)
chain: SELEEELKKELEKAKKLLEKAAALADKETAAKLKALIKRLEASEELSPEDRLVEFSEIRREVLELALAAEAAGKAELAKLLNEAADALNKAMNLLMKIIE
B18: traf2_out_8_15_2548 (protein)
chain: SIKEAAEKDIARLKALSDGDKESLINTLLGMAKGELRLAKIYKEEGRKEEALRTLEYARIYAEAALELAKEIGSPRLEEIKKEVEELEKEIEELRKEIEA
B19: traf2_out_20_3_2212 (protein)
chain: EELRKKVEEELEKIRELLEKAKPRLPEEDYARLKELLERAEEALKEDPSDALVELSELKALLLRLSQEARAAGDEELAALLDEAADAANKAANLVYKILE
B20: traf2_out_20_38_2001 (protein)
chain: SAEEEEEEKLKKIIDVANEAYDEASKEIEELKAAGKSVEEIAEIVRAKVRELLTAAGLEEELEELLADIDRALSSPNALRLFARIRARAVALVKQKELNE
B21: traf2_out_1_27_1004 (protein)
chain: STEEERELLRRANREIGRASPEERVEVIVRALEEALARGLESPEHIAVVLILSLGEEEERRRAIEAAEEVLRAAGVSEEAIERMRRRVESGWARLDKLLA
B22: traf2_out_14_149_1260 (protein)
chain: SATEERRRALREALELFERAAELLAAAIAAGSNDLDVEELRRLLEEAREILSKQGFVLGSLLAIEELLEEAEELTEEDLRRLLELAERAAESLEVLAEML
B23: traf2_out_17_178_1741 (protein)
chain: SKEEILKEISKLADEMIDVSREAAEKLTELAEKEGILTPELRERLDLVARTSNLYAFEEVANELIELSKNKEEIQKLLDETTKKLRELRKKIQEAVEKLK
B24: traf2_out_13_95_1214 (protein)
chain: SAEANAELREVAREYTDRAEAVIDALAAALAPDPEVQPDMDAIRAAFRRNGVRQAIALIRAAAARHPEHKADFDAAAAELEAIRREAGRRFAEILKRDEE
B25: traf2_out_9_108_2593 (protein)
chain: MTKEEILEEKFKKVEELVKEFIEEVDLTEEQKEELEEAIKNAKELYEKGLKETAIILLAIDLARVASKVGEEAVKELLEKLKKIDERAYSAAERMVKLLK
B26: traf2_out_17_162_1623 (protein)
chain: SPEEEELKRYEEELKELEKEKKELEKKAEKIDELSKEELTDLLVEASEARRRARELAERIERKREELNDPRLEELLKRAEEIAEEFQRIANKFYKKLEEK
B27: traf2_out_1_33_1031 (protein)
chain: SAEIERKSMALLRRTTGEMYRLLRETEEKMEKLLEEGKPAEEIEKLAEETRKKIKEIADKAIAELKALGDDLTADILESEKTDILKRLDEIKKEILAKLK
B28: traf2_out_20_38_2038 (protein)
chain: SEEEEEEERLERLVEVANAALDRYEARIAALQAEGKSVAEIAEWAKEEIRRILGEAGLEEEAEELIAQVRTVENRPDALRLIARILARAEALAYQKELQK
B29: traf2_out_11_131_661 (protein)
chain: MDAVAMAKSVAARVDERLALAKTLSPEERTRLARQALDSIEALAEYLTSHVSEMSKEDVEEAVKILRASAKKVLAADPSVAEDVKEVEKALKKLLEAAKA

Target: T1, TRAF2, Q12933
T1 chain: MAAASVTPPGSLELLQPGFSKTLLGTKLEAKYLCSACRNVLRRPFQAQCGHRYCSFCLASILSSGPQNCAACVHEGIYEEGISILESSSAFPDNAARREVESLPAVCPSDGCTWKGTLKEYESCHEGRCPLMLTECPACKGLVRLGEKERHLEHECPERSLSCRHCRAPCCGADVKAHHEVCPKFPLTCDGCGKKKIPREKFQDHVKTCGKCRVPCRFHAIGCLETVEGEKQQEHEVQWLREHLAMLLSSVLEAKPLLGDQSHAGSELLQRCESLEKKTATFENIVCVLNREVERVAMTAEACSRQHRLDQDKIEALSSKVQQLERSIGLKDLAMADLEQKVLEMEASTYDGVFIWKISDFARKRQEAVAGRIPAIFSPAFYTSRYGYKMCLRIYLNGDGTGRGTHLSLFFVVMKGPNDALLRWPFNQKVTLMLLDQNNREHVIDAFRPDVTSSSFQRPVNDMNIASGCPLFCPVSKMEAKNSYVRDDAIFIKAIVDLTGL
Assay: median log2 fold change of GCK-ALFA target abundance (FLAG IP / Myc IP barcode read proportion) (log2 ratio); each designed protein is fused to an ALFA-tag nanobody in HEK293 cells to bring the named protein to FLAG-tagged glucokinase (GCK); Myc marks an untargeted standard; higher = target protein stabilised (more abundant)
Settings: target protein: 3xFLAG-MCP-GCK-ALFA reporter; HEK293 landing pad (RPLP)
Outline: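 An ALFA-nanobody-fused binder library was recombined into HEK293 landing-pad cells and induced with 2 μg mL^−1 doxycycline. Cells were transfected with a plasmid expressing a FLAG-tagged target and a Myc-tagged standard. After 48 h, lysates underwent anti-FLAG and anti-Myc immunoprecipitation, and circular RNA barcodes were reverse transcribed, amplified and sequenced. Target abundance is the per-binder median log2 ratio of FLAG to Myc barcode read proportions. Barcodes needed ≥10^−7 proportion in both replicates, binders ≥3 barcodes per replicate, and a 10^−6 pseudocount was added; the two replicates were pooled.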

In order of rising “median log2 fold change” value:
1. B28  -1.39
2. B9  -1.24
3. B20  -1.24
4. B5  -0.966
5. B24  -0.892
6. B10  -0.157
7. B8  -0.073
8. B23  -0.0674
9. B14  -0.0614
10. B4  -0.0369
11. B19  -0.0318
12. B6  -0.0149
13. B25  -0.0117
14. B3  0.0471
15. B22  0.0539
16. B2  0.057
17. B21  0.0667
18. B29  0.0951
19. B1  0.122
20. B18  0.203
21. B27  0.233
22. B11  0.242
23. B12  0.311
24. B15  0.33
25. B13  0.34
26. B17  0.345
27. B7  0.387
28. B26  0.4
29. B16  0.47
